HSF-1 act = increases HSF-1 driven luciferase reporter signal; NIH3T3-HGL HSF-1 luciferase reporter, MG132, 8 h; 100% = twice DMSO control signal; activation, % at 9 µM; hit rate 1.7% among 300,000; AID 504408;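 active means mean replicate activation of at least 50% with a set share of replicates each reaching 50%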
Dyrk1A ADPGlo = inhibitors of rat Dyrk1A kinase; Q63470; ADP-Glo luminescence, NFATc1 peptide; inhibition, % at 12.5 µM; hit rate 0.43% among 310,000; AID 504441; in the data active means inhibition above about 50%
HSF1 inhib = HSF1 inhibition; NIH3T3-HGL HSE-luciferase, MG132-induced, luminescence 8 h; stronger effect = lower value; hit rate 0.77% among 300,000; activity change, negative = inhibition, % at 7.5 µM (by protocol); AID 2098;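 active means more than half of replicate wells show activity change below -50%, luminescence cut by over half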;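 further: luciferase reports HSF-1 transcriptional activity via heat shock element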
NPR2 activator = GC-B (human) receptor activation; HEK293-GC-B cells, CNP EC30, cGMP TR-FRET; 0% at EC30 CNP, 100% saturating CNP; P20594; AID 1920062; activation, % at 10 µM; hit rate 0.11% among 370,000;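 active means activation at 10 µM reaching about 35% in either raw or pattern-adjusted values, limit read from the data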
aDG glyco act = increases alpha dystroglycan glycosylation. Pro5-aDG cells, alpha-DG glycosylation AlphaScreen (IIH6); 0% Pro5, 100% B10-LARGE cell signal. activation, % at 10 µM. hit rate 0.22% among 360,000. AID 624168;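 active means activation of at least 8% versus controls, or a plate z-score of at least 8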;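 further: Pro5 are CHO cells carrying HIG-tagged alpha-DG that lacks glycosylation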
GC-A act = GC-A (human) enzyme activation; P16066; HEK293 GC-A cells, cGMP TR-FRET, EC30 ANP; 0% at EC30 ANP, 100% saturating ANP; activation, % at 10 µM; hit rate 0.14% among 370,000; AID 1671463; in the data active means activation above about 40%
Target sequence (P16066 whole entry, looked up): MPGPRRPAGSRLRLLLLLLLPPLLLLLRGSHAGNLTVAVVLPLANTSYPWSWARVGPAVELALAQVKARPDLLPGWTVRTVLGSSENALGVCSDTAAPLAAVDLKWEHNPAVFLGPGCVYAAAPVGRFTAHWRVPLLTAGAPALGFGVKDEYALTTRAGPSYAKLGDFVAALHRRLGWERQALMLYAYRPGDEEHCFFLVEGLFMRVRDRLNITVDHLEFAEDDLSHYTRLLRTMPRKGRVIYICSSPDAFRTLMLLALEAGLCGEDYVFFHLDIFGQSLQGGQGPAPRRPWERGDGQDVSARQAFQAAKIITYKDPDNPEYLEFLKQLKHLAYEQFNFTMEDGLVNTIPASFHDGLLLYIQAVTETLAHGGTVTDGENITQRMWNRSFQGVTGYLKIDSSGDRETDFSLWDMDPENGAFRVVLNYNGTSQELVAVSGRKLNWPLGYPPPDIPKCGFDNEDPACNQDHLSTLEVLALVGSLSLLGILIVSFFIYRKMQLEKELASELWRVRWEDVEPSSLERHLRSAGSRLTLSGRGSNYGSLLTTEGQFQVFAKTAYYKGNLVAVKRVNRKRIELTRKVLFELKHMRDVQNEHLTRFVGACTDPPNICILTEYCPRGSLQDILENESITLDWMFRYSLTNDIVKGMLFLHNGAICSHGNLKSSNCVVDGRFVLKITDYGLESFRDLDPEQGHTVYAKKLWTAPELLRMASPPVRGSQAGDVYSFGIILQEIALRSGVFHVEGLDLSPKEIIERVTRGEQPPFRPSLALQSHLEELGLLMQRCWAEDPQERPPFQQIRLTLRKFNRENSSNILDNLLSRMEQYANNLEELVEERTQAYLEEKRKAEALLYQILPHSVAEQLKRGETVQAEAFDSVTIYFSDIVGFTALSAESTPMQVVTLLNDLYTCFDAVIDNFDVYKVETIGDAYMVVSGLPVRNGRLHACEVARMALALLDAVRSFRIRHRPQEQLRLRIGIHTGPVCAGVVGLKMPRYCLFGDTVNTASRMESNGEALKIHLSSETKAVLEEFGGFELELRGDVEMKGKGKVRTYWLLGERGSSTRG
A number is an active result. Hits are enriched below; roughly 2.5% of the tested compounds scored in any of these assays.

What do the screens show for `CN1CCN(CC(=O)Nc2nnc(-c3cccs3)s2)CC1`?
HSF-1 act: inactive; Dyrk1A ADPGlo: inactive; HSF1 inhib: -54; NPR2 activator: inactive; aDG glyco act: inactive; GC-A act: inactive

What do the screens show for `COC(=O)c1ccc(OC(=O)CCN2C(=O)C3CCCCC3C2=O)cc1` (stereo unspecified)?
HSF-1 act: 61; Dyrk1A ADPGlo: inactive; HSF1 inhib: inactive; NPR2 activator: inactive; aDG glyco act: inactive; GC-A act: inactive

How did Cc1cc(Nc2ccc(Cl)cc2)nc(-c2ccccc2O)n1 do in these assays?
HSF-1 act: inactive; Dyrk1A ADPGlo: inactive; HSF1 inhib: inactive; NPR2 activator: inactive; aDG glyco act: inactive; GC-A act: inactive

How did O=CNCCCc1nc2ccccc2n1Cc1ccccc1 do in these assays?
HSF-1 act: inactive; Dyrk1A ADPGlo: inactive; HSF1 inhib: inactive; NPR2 activator: inactive; aDG glyco act: inactive; GC-A act: inactive

What do the screens show for `COc1ccccc1C(=O)N(CCC1CCCN1C)c1nc2ccccc2s1` (stereo unspecified)?
HSF-1 act: inactive; Dyrk1A ADPGlo: inactive; HSF1 inhib: -72; NPR2 activator: inactive; aDG glyco act: inactive; GC-A act: inactive

What do the screens show for `Cc1cc(NC(=O)CSc2nnc(C)n2C)no1`?
HSF-1 act: inactive; Dyrk1A ADPGlo: inactive; HSF1 inhib: -59.2; NPR2 activator: inactive; aDG glyco act: inactive; GC-A act: inactive

How did CCCCC[n+]1ccn(C2=C([O-])c3ccccc3C(=O)/C2=N\S(=O)(=O)c2ccc(Cl)cc2)c1 do in these assays?
HSF-1 act: inactive; HSF1 inhib: inactive; NPR2 activator: inactive; aDG glyco act: 4.9; GC-A act: inactive

What do the screens show for `C=CCNC(=O)c1sc(-c2ccccc2)nc1C`?
HSF-1 act: inactive; Dyrk1A ADPGlo: inactive; HSF1 inhib: inactive; NPR2 activator: inactive; aDG glyco act: inactive; GC-A act: inactive

Results for O=C(O)c1ccccc1OCc1ccccc1Br ?
HSF-1 act: inactive; Dyrk1A ADPGlo: inactive; HSF1 inhib: inactive; NPR2 activator: inactive; aDG glyco act: inactive; GC-A act: inactive

What do the screens show for `Nc1nc2c(ncn2[C@@H]2O[C@H](C(=O)NCCCN3CCCC3=O)[C@@H](O)[C@H]2O)c(=O)[nH]1`?
NPR2 activator: 45; GC-A act: 49

Results for COC(=O)c1ccc(CN2CCN(C3CCCCC3)C(CCO)C2)cc1 (stereo unspecified) ?
HSF-1 act: inactive; Dyrk1A ADPGlo: inactive; HSF1 inhib: -64; NPR2 activator: inactive; aDG glyco act: inactive; GC-A act: inactive

How did Cc1cc(C(=O)Nc2ccon2)ccc1[N+](=O)[O-] do in these assays?
HSF-1 act: inactive; HSF1 inhib: inactive; NPR2 activator: inactive; aDG glyco act: inactive; GC-A act: inactive

Results for COCCCNC(=O)c1ccc(CSCc2ccc(C)cc2)o1 ?
HSF-1 act: inactive; Dyrk1A ADPGlo: inactive; HSF1 inhib: inactive; NPR2 activator: inactive; aDG glyco act: inactive; GC-A act: inactive

Results for CSc1ccc(S(=O)(=O)Nc2ccc3c(c2)NC(=O)CC3)cc1 ?
HSF-1 act: inactive; Dyrk1A ADPGlo: inactive; HSF1 inhib: inactive; NPR2 activator: inactive; aDG glyco act: inactive; GC-A act: inactive

What do the screens show for `O=C(COC(=O)COc1ccc(Cl)cc1Cl)Nc1cccnc1Cl`?
HSF-1 act: 63; Dyrk1A ADPGlo: inactive; HSF1 inhib: inactive; NPR2 activator: inactive; aDG glyco act: inactive; GC-A act: inactive

Results for CCOC(=O)CNc1c(-c2ccccc2)nc2ccc(Cl)cn12 ?
HSF-1 act: inactive; Dyrk1A ADPGlo: inactive; HSF1 inhib: inactive; NPR2 activator: inactive; aDG glyco act: inactive; GC-A act: inactive

What do the screens show for `OCCNc1nc(NCCC2=CCCCC2)nc(N2CCOCC2)n1`?
HSF-1 act: inactive; Dyrk1A ADPGlo: inactive; HSF1 inhib: inactive; NPR2 activator: inactive; aDG glyco act: inactive; GC-A act: inactive

Results for O=C1/C(=C/c2ccc([N+](=O)[O-])cc2)C=C(c2ccccc2)N1c1ccccc1 ?
HSF-1 act: inactive; Dyrk1A ADPGlo: inactive; HSF1 inhib: inactive; NPR2 activator: inactive; aDG glyco act: inactive; GC-A act: inactive

Results for O=C(CCl)Nc1ccc(-c2ccccc2)cc1 ?
HSF-1 act: inactive; Dyrk1A ADPGlo: inactive; HSF1 inhib: inconclusive; NPR2 activator: inactive; aDG glyco act: inactive; GC-A act: inactive

Results for CC(=O)Nc1cc(C(=O)N(C)Cc2ccco2)ccc1Sc1ccc(C)cc1 ?
HSF-1 act: inactive; Dyrk1A ADPGlo: inactive; HSF1 inhib: -81; NPR2 activator: inactive; aDG glyco act: inactive; GC-A act: inactive

How did O=C(NNC(=S)Nc1ccc(Cl)cc1)c1cccs1 do in these assays?
HSF-1 act: inconclusive; Dyrk1A ADPGlo: inactive; HSF1 inhib: inactive; NPR2 activator: inactive; aDG glyco act: inactive; GC-A act: inactive

What do the screens show for `Cc1cc(NC(=O)CSc2nc3c(cc2C#N)CCC3)no1`?
HSF-1 act: 84.2; Dyrk1A ADPGlo: inactive; HSF1 inhib: inactive; NPR2 activator: inactive; aDG glyco act: inactive; GC-A act: inactive

Results for CCOC(=O)c1c(N)sc2c(O)c(Br)ccc12 ?
HSF-1 act: inactive; Dyrk1A ADPGlo: inactive; HSF1 inhib: -94; NPR2 activator: inactive; aDG glyco act: inactive; GC-A act: inactive

What do the screens show for `CC(C)Oc1ccc(CN=C(N)N=C(N)N)cc1Cl`?
HSF-1 act: 55; Dyrk1A ADPGlo: inactive; HSF1 inhib: inactive; NPR2 activator: inactive; aDG glyco act: inactive; GC-A act: inactive

How did O=C(N/N=C/c1cc([N+](=O)[O-])ccc1O)c1ccncc1 do in these assays?
HSF-1 act: inactive; Dyrk1A ADPGlo: inactive; HSF1 inhib: -54; NPR2 activator: inactive; aDG glyco act: inactive; GC-A act: inactive

Results for Cc1ccccc1C(=O)NCC(=O)NC1CC1 ?
Dyrk1A ADPGlo: inactive; NPR2 activator: inactive; aDG glyco act: inactive; GC-A act: inactive

What do the screens show for `Cc1ccc(C(=O)N/N=C\c2ccc([N+](=O)[O-])s2)cn1`?
HSF-1 act: inactive; Dyrk1A ADPGlo: inactive; HSF1 inhib: inactive; NPR2 activator: inactive; aDG glyco act: inactive; GC-A act: inactive

What do the screens show for `O=C(Cn1cccc1)Nc1ccc(OC(F)(F)F)cc1`?
HSF-1 act: inactive; Dyrk1A ADPGlo: inactive; HSF1 inhib: inactive; NPR2 activator: inactive; aDG glyco act: inactive; GC-A act: inactive

What do the screens show for `O=C(Nc1nc2c(F)cccc2s1)C1CC1`?
HSF-1 act: inactive; Dyrk1A ADPGlo: inactive; HSF1 inhib: inactive; NPR2 activator: inactive; aDG glyco act: inactive; GC-A act: inactive

Results for O=C(CSc1nnc(-c2cccnc2)o1)Nc1nccs1 ?
HSF-1 act: inactive; Dyrk1A ADPGlo: inactive; HSF1 inhib: inactive; NPR2 activator: inactive; aDG glyco act: inactive; GC-A act: inactive
